The supplement of paper PMC11555231

biological target: PADI4, Q9UM07; assay: log2 enrichment score relative to parent PADI4_3 peptide (binding to PADI4); higher = tighter binding than parent; details: CaCl2: 10 mM
Outline: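 A cyclic peptide library for mRNA display was built with every internal parent position randomised through NNK codons, a C-terminal HA tag, and methionine reassigned to N-methyl-alanine, then purified on anti-HA beads. A single selection round was run in triplicate against biotinylated His-tagged human PADI4 (100 nM) immobilised on beads, in HEPES/NaCl buffer containing 10 mM CaCl2, DTT, Tween and blockers, with equilibrating washes over 10–12 h at RT. Both the input and eluted libraries were sequenced. Log2 enrichment of bound over input is reported relative to parent as a mean with standard deviation.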

Sequence of PADI4, Q9UM07 (Q9UM07 whole entry): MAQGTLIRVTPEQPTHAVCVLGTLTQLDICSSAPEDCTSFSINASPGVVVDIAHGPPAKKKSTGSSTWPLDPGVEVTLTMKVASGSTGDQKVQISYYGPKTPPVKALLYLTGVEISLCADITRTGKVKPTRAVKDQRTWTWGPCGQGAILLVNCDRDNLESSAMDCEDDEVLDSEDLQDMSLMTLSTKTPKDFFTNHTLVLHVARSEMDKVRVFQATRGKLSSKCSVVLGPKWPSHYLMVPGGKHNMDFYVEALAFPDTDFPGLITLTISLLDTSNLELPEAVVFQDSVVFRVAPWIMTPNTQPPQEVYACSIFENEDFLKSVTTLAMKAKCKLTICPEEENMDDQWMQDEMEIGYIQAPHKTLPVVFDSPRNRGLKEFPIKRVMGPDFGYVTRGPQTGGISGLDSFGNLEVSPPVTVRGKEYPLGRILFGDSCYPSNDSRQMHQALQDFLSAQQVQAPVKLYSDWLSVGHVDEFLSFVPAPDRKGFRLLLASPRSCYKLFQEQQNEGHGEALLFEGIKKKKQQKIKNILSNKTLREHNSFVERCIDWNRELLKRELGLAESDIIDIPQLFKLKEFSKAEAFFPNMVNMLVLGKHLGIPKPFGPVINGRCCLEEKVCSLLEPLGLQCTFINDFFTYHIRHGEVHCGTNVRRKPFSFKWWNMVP

Row | Binder | log2 enrichment score
1 | YRDHHYRHPKTCG [PADI4_3_Y11T Y11T] | -3.95
2 | YRDHTYRHPKYCG [PADI4_3_H5T H5T] | -3.62
3 | YRDHHYRHPTYCG [PADI4_3_K10T K10T] | 0.237
4 | YRTHHYRHPKYCG [PADI4_3_D3T D3T] | -3.58
5 | YRSHHYRHPKYCG [PADI4_3_D3S D3S] | -3.9
6 | YRDHHYRHPKSCG [PADI4_3_Y11S Y11S] | -4.12
7 | YRDSHYRHPKYCG [PADI4_3_H4S H4S] | -2.9
8 | YRDHHTRHPKYCG [PADI4_3_Y6T Y6T] | -2.52
9 | YRDTHYRHPKYCG [PADI4_3_H4T H4T] | -3.53
10 | YRDHHYRHTKYCG [PADI4_3_P9T P9T] | -1.92
11 | YTDHHYRHPKYCG [PADI4_3_R2T R2T] | -1.69
12 | YRDHHYTHPKYCG [PADI4_3_R7T R7T] | -1.3
13 | YRDHHYRTPKYCG [PADI4_3_H8T H8T] | -3.89
